Test [1] is described as follows: Nuclear factor erythroid 2-related factor 2/antioxidant responsive element (Nrf2/ARE) small molecule agonists: qHTS cell viability counter screen in human keratinocytes (AID 1919968; active = well fitted cell-killing curve with a large enough effect in the repeat runs; also: nearly all actives have a fitted effect of over 55% in size). Summed up: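 HaCaT ARE reporter line, 1,500 cells/well; 5 h settle, 37 C/5% CO2; cpd in DMSO pinned; 23 h exposure; CellTiter-Fluor, 1 h; fluorescence.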
On the technique in general: Quantitative high-throughput screening tests each substance at several concentrations.

A short description of test [2]: Nuclear factor erythroid 2-related factor 2/antioxidant responsive element (Nrf2/ARE) small molecule agonists: luciferase reporter gene qHTS assay in human keratinocytes (AID 1919969). Also: nearly all actives have a fitted effect of over 35% in size.
The target of test [3] is Gonadotropin-releasing hormone receptor (Homo sapiens) (UniProt P30968). As to the kind of experiment: Human gonadotropin-releasing hormone receptor (GnRHR) small molecule agonists, calcium flux assay in GnRHR-HEK293 cells (AID 1920063). Also: nearly all actives have a fitted effect of over 35% in size. Summed up:
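GnRHR-HEK293, 1500 cells/well, 18 h 37 C/5% CO2; Ca dye 1 h 37 C; cpd pinned (DMSO), agonist mode; kinetic FL 480/540, 3 min, 1 s reads; 15 conc, n=3.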

Test [4] is described as follows: G protein-coupled receptor (GPCR) small molecule agonists, calcium flux assay: HEK293 wild type cell line counter screen (AID 1920065). Summed up: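 Kinetic fluorescence at Ex/Em 480/540, recorded every second over 3 min, served as the read-out after compound addition. Each compound was tested at 15 concentrations in triplicate on cells pre-loaded with calcium dye for 1 h.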

Test [5] is described as follows: p53 small molecule agonists, cell-based qHTS assay with human liver microsomes (AID 1963577).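 Also: p53 response element beta-lactamase reporter cells with liver microsomes plus NADPH.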 An outline of the steps: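 Reporter activation was measured by LiveBLAzer fluorescence intensity in p53RE-bla cells, which had been exposed to compounds for 16 h at 37 C alongside 0.5 mg/mL human liver microsomes and 0.5 mg/mL NADPH (final concentrations).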
A short description of test [6]: p53 small molecule agonists, cell-based qHTS assay with rat liver microsomes (AID 1963578). An outline of the steps: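 Compound in DMSO added to p53RE-bla cells 5 h post-plating; rat microsomes/NADPH 0.5 mg/mL final; 16 h, 37 C; LiveBLAzer 2 h RT.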
Test [7] in a line: p53 small molecule agonists, cell-based qHTS assay with human liver microsomes: qHTS cell viability counter screen (AID 1963579). Also: nearly all actives have a fitted effect of over 45% in size. An outline of the steps: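 HLM-supplemented (0.5 mg/mL final) and NADPH-supplemented (0.5 mg/mL final) p53RE-bla cultures, 4,000 cells per well, were dosed with compounds in DMSO for 16 h at 37 C; luminescent ATP detection (CellTiter-Glo, 30 min, room temperature) quantified surviving cells.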

Test [8] in a line: p53 small molecule agonists, cell-based qHTS assay with rat liver microsomes: qHTS cell viability counter screen (AID 1963580). Also: nearly all actives have a fitted effect of over 45% in size. Summed up: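 p53RE-bla HCT-116 cells were exposed 16 h at 37 C to compounds with rat liver microsomes (0.5 mg/mL) and NADPH (0.5 mg/mL). Viability was measured in the same wells as ATP content by CellTiter-Glo luminescence.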
Test [9] in a line: p53 small molecule agonists, cell-based qHTS assay: qHTS cell viability counter screen (AID 1963581). Also: nearly all actives have a fitted effect of over 45% in size. An outline of the steps: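 HCT-116 p53RE-bla cells, 4,000/well, plated 5 h before compound pin transfer; 16 h at 37 C; bla substrate 2 h RT; then CellTiter-Glo, 30 min RT, luminescence.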
A short description of test [10]: p53 small molecule agonists, cell-based qHTS assay (AID 1963582; active = well fitted activation curve with a large enough effect in the signal ratio in the repeat runs, not every such curve was filed as active; the % refers to the signal ratio; also: potency is read from the fitted curve at half-maximal effect). Summed up:
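Reporter line: p53RE-bla. Pre-incubation 5 h, 37 C, 5% CO2; compound (DMSO, pin tool) 16 h, 37 C; B/G FRET substrate 2 h RT; fluorescence intensity read.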

The target of test [11] is 5-hydroxytryptamine receptor 2A (Homo sapiens) (UniProt P28223). Put plainly: 5-hydroxytryptamine receptor 2A (HTR2A) small molecule antagonists, cell-based qHTS assay (AID 1963586). Also: nearly all actives have a fitted effect of over 45% in size. Summed up:
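Antagonist-mode intracellular calcium assay: DOI (4 nM) added after 5 min compound pre-incubation at room temperature to dye-loaded HTR2A-CHO cells. Fluorescence followed for 3 min, sampled every second.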

Test [12] shares this target. As to the kind of experiment: 5-hydroxytryptamine receptor 2A (HTR2A) small molecule agonists, cell-based qHTS assay (AID 1963587). Also: nearly all actives have a fitted effect of over 30% in size. An outline of the steps: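 CHO cells stably expressing human HTR2A, plated 18 h, loaded with calcium dye 1 h at 37 C. Agonist mode: compounds added and intracellular calcium fluorescence recorded kinetically for 2 min at 1 sec intervals.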

Test [13] addresses Muscarinic acetylcholine receptor M1 (Homo sapiens) (UniProt P11229). Put plainly: Cholinergic receptor muscarinic 1 (CHRM1) small molecule antagonists, cell-based qHTS assay (AID 1963588). Also: nearly all actives have a fitted effect of over 40% in size. Summed up: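 CHRM1-CHO calcium-flux assay, antagonist mode. Cells were seeded 18 h, dye-loaded 1 h at 37 C and given compound for 5 min at RT, then acetylcholine was added at 50nM. FDSS fluorescence was read 3 min; 15 concentrations, three runs.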

Test [14] shares this target. Put plainly: Cholinergic receptor muscarinic 1 (CHRM1) small molecule agonists, cell-based qHTS assay (AID 1963589). Also: nearly all actives have a fitted effect of over 35% in size. Summed up: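 Human M1 in stable CHO line; 18 h plating, 1 h dye load 37 C; cpd added (agonist mode); Ca2+ fluorescence kinetic read, 1 s intervals; 15 conc, 3 runs.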
The nature of test [15]: cAMP Responsive Elements (CRE) small molecule agonists, cell-based qHTS assay (AID 1963590). An outline of the steps:
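HEK 293T CRE-bla, 2,000 cells/well, 18 h preincubation 37 C/5% CO2; cpds (DMSO) pinned, 3 h; LiveBLAzer B/G FRET substrate, 2 h RT.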

Test [16] in a line: cAMP Responsive Elements (CRE) small molecule antagonists, cell-based qHTS assay (AID 1963591; active = well fitted inhibition curve with a large enough effect in the signal ratio in the repeat runs, not every such curve was filed as active; the % refers to the signal ratio). Summed up: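 Beta-lactamase reporter read by FRET substrate (LiveBLAzer B/G) after 2 h at room temperature. CRE-bla HEK293T cells had received compound plus 0.25 uM (final) NKH477 for 3 h at 37 °C.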
The target in test [17] is Beta-2 adrenergic receptor (Homo sapiens) (UniProt P07550). Put plainly: Adrenergic beta2 receptor (ADRB2) small molecule antagonists, cell-based qHTS assay (AID 1963592). Also: series mostly up to about 92 µM; nearly all actives have a fitted effect of over 50% in size. Summed up:
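Cells (CHO, stable ADRB2 overexpression) incubated 18-20hr at 37C; compounds added from DMSO; agonist mix (1nM isoproterenol, 100uM IBMX, 25uM Ro-20-1724) added; 0.5hr RT; d2-cAMP and anti-cAMP-cryptate added; 1hr RT; 665/615 nm read.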

For test [18], the target named is D(2) dopamine receptor (Homo sapiens) (UniProt P14416). As to the kind of experiment: Dopamine D2 receptor (DRD2) small molecule agonists, cell-based qHTS assay (AID 1963594). Also: nearly all actives have a fitted effect of over 35% in size. Summed up:
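HEK293 cells stably expressing human DRD2, pre-treated with PDE inhibitor Ro20-1724 (0.1 mM final) and compound 10 min at room temperature, then stimulated with NKH477 (200nM […]) for 30 min. cAMP read by HTRF (665/620 nm).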

Test [19] has the same target. Put plainly: Dopamine D2 receptor (DRD2) small molecule antagonists, cell-based qHTS assay (AID 1963595; active = well fitted inhibition curve with a large enough effect in the signal ratio in the repeat runs, with a control signal flat; the % refers to the signal ratio; also: potency is read from the fitted curve at half-maximal effect). Summed up:
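HEK293 cells stably expressing DRD2, preincubated with 0.1 mM Ro20-1724 and compounds 10 min, were stimulated with 200 nM NKH477 plus 12 nM quinpirole for 30 min at room temperature; cAMP measured by HTRF (665/620 nm).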

The target of test [20] is Beta-2 adrenergic receptor (Homo sapiens) (UniProt P07550). As to the kind of experiment: Adrenergic beta2 receptor (ADRB2) small molecule agonists, cell-based qHTS assay (AID 1963593).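 Also: CHO cells stably overexpressing human ADRB2.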 An outline of the steps: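 CHO cells stably over-expressing ADRB2 were plated overnight at 37C, then dosed with compounds plus a stimulation mix containing 100uM IBMX and 25uM Ro-20-1724 for 0.5hr at room temperature. cAMP was measured by HTRF competition, 1hr.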
Chain of Beta-2 adrenergic receptor (Homo sapiens) (P07550 whole entry, looked up): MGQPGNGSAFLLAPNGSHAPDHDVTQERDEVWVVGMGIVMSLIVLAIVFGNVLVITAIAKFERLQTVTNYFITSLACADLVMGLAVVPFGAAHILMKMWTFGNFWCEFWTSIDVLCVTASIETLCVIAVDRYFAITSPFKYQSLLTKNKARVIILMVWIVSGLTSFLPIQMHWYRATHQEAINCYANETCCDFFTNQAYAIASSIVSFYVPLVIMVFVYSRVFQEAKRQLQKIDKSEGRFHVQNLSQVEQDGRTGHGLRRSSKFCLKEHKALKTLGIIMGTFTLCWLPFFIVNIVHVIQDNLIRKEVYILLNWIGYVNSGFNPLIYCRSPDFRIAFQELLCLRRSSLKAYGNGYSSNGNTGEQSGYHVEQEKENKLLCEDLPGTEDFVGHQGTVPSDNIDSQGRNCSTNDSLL

Consider seven molecules from PubChem BioAssay (Tox21).

SMILES strings stand for the structures. Values without a mark were called inactive. Results filed as inconclusive are left out. The source made the active and inactive calls. Unless noted, calls follow the shape of the full dose curve.
% is scaled to controls: 0 for no effect and ±100 for the full control effect.

Chain of D(2) dopamine receptor (Homo sapiens) (P14416 whole entry, looked up): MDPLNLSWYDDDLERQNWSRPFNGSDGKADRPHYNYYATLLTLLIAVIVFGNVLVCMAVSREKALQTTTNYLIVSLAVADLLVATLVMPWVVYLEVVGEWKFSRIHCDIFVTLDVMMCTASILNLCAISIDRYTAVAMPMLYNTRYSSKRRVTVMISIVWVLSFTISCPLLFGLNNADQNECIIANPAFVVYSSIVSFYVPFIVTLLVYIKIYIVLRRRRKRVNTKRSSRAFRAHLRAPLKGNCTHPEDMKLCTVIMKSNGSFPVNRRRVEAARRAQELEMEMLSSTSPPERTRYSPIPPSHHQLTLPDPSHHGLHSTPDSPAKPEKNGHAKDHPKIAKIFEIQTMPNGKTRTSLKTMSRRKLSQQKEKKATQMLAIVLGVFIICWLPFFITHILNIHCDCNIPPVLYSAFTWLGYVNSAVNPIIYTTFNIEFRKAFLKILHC
Chain of 5-hydroxytryptamine receptor 2A (Homo sapiens) (P28223 whole entry, looked up): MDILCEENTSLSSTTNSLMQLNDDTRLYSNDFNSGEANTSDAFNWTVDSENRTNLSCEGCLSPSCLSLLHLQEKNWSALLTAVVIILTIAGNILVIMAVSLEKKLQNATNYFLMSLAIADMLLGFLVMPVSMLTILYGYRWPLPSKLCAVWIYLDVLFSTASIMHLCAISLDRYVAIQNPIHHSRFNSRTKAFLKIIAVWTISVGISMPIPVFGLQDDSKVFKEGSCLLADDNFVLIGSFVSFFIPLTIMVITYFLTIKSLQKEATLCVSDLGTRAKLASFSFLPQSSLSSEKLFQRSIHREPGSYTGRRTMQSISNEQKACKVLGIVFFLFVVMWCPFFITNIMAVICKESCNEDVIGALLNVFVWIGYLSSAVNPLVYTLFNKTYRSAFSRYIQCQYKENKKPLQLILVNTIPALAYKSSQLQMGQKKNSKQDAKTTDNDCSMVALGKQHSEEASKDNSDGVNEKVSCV
Chain of Gonadotropin-releasing hormone receptor (Homo sapiens) (P30968 whole entry, looked up): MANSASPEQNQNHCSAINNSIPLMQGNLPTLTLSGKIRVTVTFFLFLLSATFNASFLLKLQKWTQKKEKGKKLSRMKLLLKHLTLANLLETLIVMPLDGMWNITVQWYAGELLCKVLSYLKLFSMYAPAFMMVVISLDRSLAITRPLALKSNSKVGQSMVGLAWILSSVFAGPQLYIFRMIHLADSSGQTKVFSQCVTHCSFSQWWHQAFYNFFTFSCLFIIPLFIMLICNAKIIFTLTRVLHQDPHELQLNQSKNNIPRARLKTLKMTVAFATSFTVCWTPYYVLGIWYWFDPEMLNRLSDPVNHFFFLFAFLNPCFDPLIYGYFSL
Chain of Muscarinic acetylcholine receptor M1 (Homo sapiens) (P11229 whole entry, looked up): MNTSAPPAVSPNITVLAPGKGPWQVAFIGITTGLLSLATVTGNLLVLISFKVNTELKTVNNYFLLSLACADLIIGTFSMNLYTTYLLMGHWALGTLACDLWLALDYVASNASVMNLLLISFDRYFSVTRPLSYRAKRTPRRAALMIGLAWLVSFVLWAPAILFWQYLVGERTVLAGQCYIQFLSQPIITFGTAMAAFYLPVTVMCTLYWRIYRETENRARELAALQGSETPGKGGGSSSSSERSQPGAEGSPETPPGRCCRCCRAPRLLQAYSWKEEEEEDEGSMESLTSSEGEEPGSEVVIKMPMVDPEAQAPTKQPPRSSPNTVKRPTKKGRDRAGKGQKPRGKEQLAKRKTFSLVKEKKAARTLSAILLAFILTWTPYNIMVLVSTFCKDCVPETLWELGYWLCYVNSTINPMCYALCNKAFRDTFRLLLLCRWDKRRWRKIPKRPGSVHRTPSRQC

In the case of `CC(=O)CCC(C)C`, the Potency entry in [1], in [2], in test [3], in test [4], in [5] and in test [6] was “inactive” in each case. The Potency result in test [7], in [8], in [9], in [10], in test [11] and in [12] was “inactive” throughout. Besides, the Potency entry in test [13], in test [14], in [15], in [16], in [17] and in [18] was “inactive” throughout. Moreover, the Potency result in test [19] was “inactive”.
For the molecule `C=CCCC`, the Potency result in test [1], in test [2], in test [3], in test [4], in test [5] and in test [6] was “inactive” throughout. For the same molecule, the Potency entry in [7], in [8], in test [9], in test [10], in test [11] and in test [12] was “inactive” each time. In addition, the Potency result in test [13], in test [14], in [15], in [16], in [17] and in [18] was “inactive” each time. Besides, in [19], the Potency result was “inactive”.
For `CC(C)(C)C(=O)OCOP(=O)(COCCn1cnc2c(N)ncnc21)OCOC(=O)C(C)(C)C`, the Potency result in test [1], in test [2], in test [3], in test [4], in test [5] and in test [6] was “inactive” in each case. Moreover, the Potency result in test [7], in test [8], in test [9], in [11], in test [12] and in test [13] was “inactive” throughout. Moreover, the Potency entry in test [14], in test [17] and in test [18] was “inactive” in each case. Also, the Potency in test [10] was 7.93 µM (active); in [19], 13.3 µM (active).
Turning to `O=C(O)c1cc(=O)c2ccccc2o1`, the Potency result in test [1], in test [2], in test [3], in [4], in [5] and in test [6] was “inactive” each time. Besides, the Potency result in test [7], in test [8], in [9], in [10], in [11] and in test [12] was “inactive” in each case. In addition, the Potency entry in [13], in test [14], in [15], in test [16], in test [17] and in test [18] was “inactive” each time. In addition, the Potency result in [19] was “inactive”.
For `CC1=C(CC(=O)O)c2cc(F)ccc2/C1=C\c1ccc(S(C)=O)cc1` (configuration not stated), the Potency entry in test [1], in [2], in test [3], in test [4], in test [5] and in test [6] was “inactive” in each case. The Potency entry in test [7], in [8], in test [9], in [17], in test [20] and in [18] was “inactive” each time.
For `Cc1cc(C)c(N)c(Cl)c1`, the Potency entry in test [1], in test [2], in test [3], in test [4], in test [5] and in test [6] was “inactive” in each case. Further, the Potency entry in [7], in [8], in test [9], in [10], in test [11] and in test [12] was “inactive” throughout. The Potency result in test [13], in test [15], in test [16], in test [17], in test [18] and in test [19] was “inactive” each time.
With `O=C(O)CN(CCN(CC(=O)O)CC(=O)O)CCN(CC(=O)O)CC(=O)O`, the activity change, negative = cytotoxicity was -0.92% [at 19 µM] in test [1], -3.04% [at 13.5 µM] in test [7] and -9.7% [at 13.5 µM] in [8]. Further, the activity, positive = activation in [2] was -0.151% [at 19 µM]. The activity change in test [3] was -0.364% [at 11.8 µM, stronger effect = higher value]. For the same molecule, the activation is 1.29% [at 11.8 µM] in test [4]; -9.98% [at 13.5 µM] in [5]; -0.423% [at 13.6 µM] in test [6]; 12.4% [at 13.5 µM] in test [10]; 7.55% [at 15.9 µM] in test [12]; -0.409% [at 15.8 µM] in test [14]. Further, the activation in test [15] was 1.22% [at 19 µM]; in test [18], -12% [at 19 µM]. The activity, negative = inhibition in test [11] is 10.6% [at 12.7 µM]; in [13], 9.64% [at 12.6 µM]. Moreover, the values for the activity change, negative = inhibition in [16], in test [17] and in [19] were 3.68% [at 18.9 µM], 2.09% [at 19 µM] and 6.7% [at 18.9 µM], respectively.
